Screening data: PubChem BioAssay, several laboratories
GIRK2 act = Activates human GIRK2-containing potassium channels; P48051; HEK293 GIRK2/NPY4 cells, thallium flux fluorescence; activation (% efficacy), % for hits at 37.5 µM; 34,000 tested, under 10 active; AID 1259324;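 active = primary screen hit, no activity in plain HEK293 cells, and in GIRK2-only cells above 5% efficacy rising with concentration; inactive = the rest, including fluorescent compounds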;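 also: efficacy is normalized control-subtracted fluorescence 15 s after thallium addition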
AMPAR-TARP mod = modulators of AMPA receptor GluA2-stargazin complexes; O88602+P19491; HEK293 GluA2+stargazin, membrane potential dye (FDSS), glutamate EC50; hits were called plate by plate, in both directions; calls only at 30 µM; 3.5% of 40,000 active;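 active = any of four per-well response measures lying three or more SD from its plate-wide compound average, in either direction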
Active calls of the source: *; i = inactive; . = no result shown; + = active, no number. The full list was thinned out, with hits kept by preference.

SMILES	GIRK2 act	AMPAR-TARP mod
CCCc1ccc(S(=O)(=O)NCC2CCN(Cc3ccco3)CC2)cc1	i	+
COCCCNC(=O)C(=O)Nc1c2c(nn1-c1ccc(Cl)cc1)CS(=O)(=O)C2	.	i
Cc1cc(C(=O)Nc2cccc(N3CCCC3=O)c2)ccc1[N+](=O)[O-]	i	+
Cc1ccc(S(=O)(=O)Nc2nc(CCC(=O)Nc3cccc(F)c3)cs2)cc1	i	i
CC(C)(C)n1nc2c(c1-n1cccc1)CN(C(=O)c1cccs1)C2	i	i
O=C(CCCS(=O)(=O)c1ccc(Cl)cc1)Nc1nc2ccc([N+](=O)[O-])cc2s1	.	i
CN1CCN(C(=O)c2cc3c(=O)n(C)c(=O)n(C)c3s2)CC1	i	+
CCN(CC)S(=O)(=O)CCNC(=O)c1ccccc1	.	+
COc1cccc(OC)c1C(=O)NCC(c1cccs1)N1CCOCC1 (stereo unspecified)	i	i
CC(=O)Nc1ccc(NC(=O)CN(c2ccc(F)cc2)S(=O)(=O)c2cccnc2)cc1	i	i
COc1ccc(F)cc1S(=O)(=O)NCC(O)c1ccc(C(F)(F)F)cc1 (stereo unspecified)	i	i
C=CCN1CC(c2nc3ccccc3n2Cc2cccc(C)c2)CC1=O (stereo unspecified)	.	+
COc1cccc(OCC(=O)Nn2cnc3c(cnn3-c3ccccc3)c2=O)c1	i	i
COc1ccc(NC(=O)CN2CCCN(Cc3cc(C)ccc3C)S2(=O)=O)c(OC)c1	i	i
Brc1ccc(Cn2c(CN3CCCC3)nc3ccccc32)cc1	.	i
COc1cccc(C(CNC(=O)c2cccc3ccccc23)N2CCOCC2)c1 (stereo unspecified)	.	+
O=C(Nc1ccc(N2CCCS2(=O)=O)cc1)Nc1cccc(Cl)c1	i	+
COc1ccccc1-c1c(C)oc2cc(OCC=C(C)C)ccc2c1=O	.	+
CN(C1CCCC1)S(=O)(=O)c1ccc(C(=O)Nc2nc3ccccc3s2)cc1	.	i
CC(C)CCN1C(=O)C(C)(C)COc2ccc(NC(=O)COc3ccc(F)cc3)cc21	.	+
CC(C)C(=O)NCCCn1nc(-c2ccco2)ccc1=O	i	i
COc1ccc(-c2ccc(C)c(NS(=O)(=O)c3ccc(NC(=O)C(C)C)cc3)c2)nn1	i	+
O=C(NCCn1nc(-c2cccnc2)ccc1=O)c1ccccc1	i	i
CCOc1ccc2c(c1)sc(=NC(=O)c1ccc(S(=O)(=O)C(C)C)cc1)n2CCOC	i	+
CCCc1cc(NCC2CCCO2)n2c(nc3ccccc32)c1C#N (stereo unspecified)	i	+
SMILES	GIRK2 act	AMPAR-TARP mod
Cc1ccc(-c2cc(=O)n(CC(=O)N3CCN(c4ccccc4F)CC3)cn2)cc1	i	i
COc1ccc(C)cc1NC(=O)C(=O)NCCC(c1ccccc1)c1ccccc1	.	i
O=C(COc1ccccc1F)NCC1(O)CCCC1	i	i
O=C1CCCN1c1cccc(NS(=O)(=O)c2ccc3c(c2)OCCO3)c1	i	i
N#C/C(=C\N1CCN(Cc2ccc3c(c2)OCO3)CC1)C(=O)NCc1ccccc1	i	i
C#CC1(OCC(O)CN2CCN(Cc3ccccc3)CC2)CCCCC1 (stereo unspecified)	i	i
COc1cn(CC(=O)Nc2ccc(Br)cc2)c(CSc2nnc(C)s2)cc1=O	i	i
CSc1nn(CC(=O)Nc2ccc(Br)cc2)c(N)c1S(=O)(=O)c1ccc(C)cc1	i	i
COc1ccc(Nc2nc(N3CCCC3)c3ccccc3n2)cc1	.	+
Cc1cc(NC(=O)c2c(F)cccc2F)n(-c2nc3c(cnn3-c3cccc(Cl)c3)c(=O)[nH]2)n1	i	i
CCc1ccc(OCCOCC(O)CN2CCN(c3ccccc3F)CC2)cc1 (stereo unspecified)	.	i
CCn1nnc2c(N3CCN(S(=O)(=O)Cc4ccccc4)CC3)ncnc21	i	i
CC(=O)Nc1cccc(NC(=O)C(=O)NCC2CCN(c3ccccn3)CC2)c1	i	i
CN(c1ccc(F)cc1)S(=O)(=O)c1ccsc1-c1nc(-c2ccc(F)cc2)no1	i	i
Cc1ccc(Cn2cc(C(=O)Nc3ccc(F)cc3F)ccc2=O)cc1	i	i
CCCS(=O)(=O)N1CCN=C1SCc1ccc(Cl)c(Cl)c1	.	i
Cc1nnc(NC(=O)C2CN(c3nc4c(C(F)(F)F)cccc4s3)C2)s1	i	i
COc1cccc(CNC(=O)Cn2c(C)cc(C)c(-c3nc(-c4ccc(Cl)cc4)no3)c2=O)c1	i	i
Cn1nc(-c2ccccc2)cc1C(=O)Nc1cccc(-c2cnc3n2CCC3)c1	i	+
CCCCS(=O)(=O)NCCNc1cc(-n2cccn2)ncn1	i	+
CCOc1ccc(N2C(=O)/C(=C\c3ccc(O)cc3)SC2=S)cc1	.	+
CC(C)C(=O)Nc1ccc(SCC(=O)Nc2ccc(Cl)c(Cl)c2)nn1	i	i
CCC(=O)N1CCCc2cc(NC(=O)c3ccc(OC(C)C)cc3)ccc21	.	i
CCOCC(=O)Nc1c2c(nn1CC(=O)NCCOC)CSC2	i	i
Cc1cc(NC(=O)CSc2nc(=O)n(N3CCN(C)CC3)c3c2CCC3)no1	i	+
SMILES	GIRK2 act	AMPAR-TARP mod
O=C(NCC1CCN(C2CCCC2)CC1)c1ccc(F)cc1	i	.
Cc1nnsc1C(=O)Nc1ccc2c(c1)CN(C(=O)C1CC1)CC2	i	i
COc1ccc(S(=O)(=O)Nc2nc(C(=O)Nc3ccc(C(C)C)cc3)cs2)cc1	i	+
COc1ccc(NC(=O)N2CCC(c3ccsc3)CC2)cc1	.	i
Cc1nnc(NC(=O)c2ccc(S(=O)(=O)Nc3ccc(OC(F)(F)F)cc3)o2)s1	i	i
COc1ccc(Cl)cc1NC(=O)C(=O)NCC(c1cccs1)N(C)C (stereo unspecified)	i	+
COc1cc(NC(=O)c2n[nH]nc2Nc2cccc(Cl)c2)cc(OC)c1	i	+
COc1cc([N+](=O)[O-])ccc1NC(=O)c1ccc(=O)n(Cc2ccccc2)c1	i	+
O=S(=O)(Oc1c(Cl)cc(Cl)c2cccnc12)N1CCCCCC1	.	i
COc1ccc(OC)c(-n2c(-c3ccccc3)cn3c4c(=O)n(CC(C)=O)c(=O)n(C)c4nc23)c1	i	i
Cc1ccc(S(=O)(=O)c2c(C)nn(C(C)(C)C)c2OC(=O)c2ccccc2)cc1	.	i
COc1cc(C(=O)NCC2CCN(C(C)C)CC2)cc(OC)c1OC	.	i
CSc1ncccc1C(=O)N1CCC(CNC(=O)c2ccccc2Br)CC1	i	i
COc1ccc(S(=O)(=O)NCC2CCN(C3CCCC3)CC2)cc1	i	i
CCCc1nnsc1C(=O)Nc1ccc2c(c1)CCC(=O)N2CC	i	i
Cc1cc(C(=O)Nc2ccc3c(c2)OCC(C)(C)C(=O)N3C)c(C)o1	i	i
COc1ccc(S(=O)(=O)CCC(=O)Nc2nc3ccc(Br)cc3s2)cc1	i	+
COC(=O)c1ccc(C(=O)Nc2ccc3c(c2)N(C(=O)C(C)(C)C)CC3)cc1	i	i
Cn1c(=O)c2cc(C(=O)NCCc3ccccc3)sc2n(C)c1=O	i	i
